Shown are actives, neighbours in structure and some others; about 7.1% of the full set was active somewhere.
MCF10A rerep = A quantitative high throughput screen for small molecules that induce DNA re-replication in MCF 10a normal breast cells. MCF 10A DNA re-replication, Hoechst nuclear intensity, 48 h. Potency, µM (top dose mostly 46.1 µM), without a hit: at the top dose activity, positive = re-replication, most hits filed as activators. actives 2.9% (n = 350,000). AID 624296, 2012; note: potency is the fitted concentration of half-maximal effect; % of control where 0% means no effect; nearly all actives have a fitted effect of over 50% in size
IL-1B inflam inh = qHTS for Inhibitors of Inflammasome Signaling: IL-1-beta AlphaLISA Primary Screen; THP-1 LPS/ATP IL-1B secretion, AlphaLISA, 16 h; active compounds read low; activity change, % at 57.5 µM; actives 4.7% (n = 360,000); AID 743279, 2014; in the data active = activity change below about -50%; inconclusive = mostly about -30% to -49%; note: % is set by controls: 0 for no effect and ±100 for the full control effect
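THP-1 cells pretreated 1 hr with compounds (up to 57.5 uM final), then stimulated with LPS (250 ng/mL final) plus ATP (1.25 mM final); secreted IL-1B measured by AlphaLISA after 16 hr, decreased signal indicating inhibition.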
S2 tox = Viability Counterscreen for Primary qHTS for Inhibitors of ATXN expression; S2 cells (HEK-293 line with an ATXN2-luciferase reporter) viability, CellTiter-Fluor protease fluorescence, 24 h; Potency, µM (highest dose often 56.7 µM), usual class: cytotoxic; actives 0.49% (n = 400,000); note: potency is the fitted concentration of half-maximal effect; nearly all actives have a fitted effect of over 40% in size
SW480 rerep = A quantitative high throughput screen for small molecules that induce DNA re-replication in SW480 colon adenocarcinoma cells; Potency, µM (highest dose often 46.1 µM), for the others: at the highest dose re-replication activation, usual class: activators; SW480 DNA re-replication, Hoechst DNA content imaging, 48 h; actives 1.8% (n = 340,000); AID 624297, 2012; note: potency is the fitted concentration of half-maximal effect; % of control where 0% means no effect; nearly all actives have a fitted effect of over 55% in size
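Quantitative HTS format with DMSO vehicle controls; 48 hr drug incubation at 37 C, then 40 min Hoechst staining and scanning imager measurement at 405 nm excitation.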
ATXN2 expr inh = Primary qHTS for Inhibitors of ATXN expression | HEK-293 ATXN2-luciferase reporter, luminescence, 24 h | Potency, µM (series often up to 57 µM), for the others: at the top dose activity change, negative = inhibition, hits mostly inhibitors | AID 1745845, 2022 | actives 0.72% (n = 360,000); note: potency is the fitted concentration of half-maximal effect; % is set by controls: 0 for no effect and ±100 for the full control effect; nearly all actives have a fitted effect of over 55% in size
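ATXN2-luciferase reporter cells (luciferase flanked by upstream and downstream ATXN2 gene portions) were treated 24 h at 37 °C with compounds at up to 57 uM. SteadyGlo luminescence gave expression; GF-AFC fluorescence gave viability.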
PINK1 expr mod = A Quantitative High throughput Screen to Identify Chemical Modulators of PINK1 Expression | PINK1 immunofluorescence, high-content cytometry, 24 h | Potency, µM (titrated, usually from 76.6 µM), for the others: at the highest dose activation (PINK1 increase), usual class: activators | actives 0.2% (n = 410,000) | AID 624263, 2012; active = well fitted activation curve with a large enough effect; inconclusive = small, poorly fitted or top-dose-only effect; cell line not stated here; note: potency is the fitted concentration of half-maximal effect; % of control where 0% means no effect; nearly all actives have a fitted effect of over 65% in size
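Stable cell line treated 24 h with compounds at 5 concentrations (CCCP controls), then fixed and immunostained for PINK1 plus nuclear and cell stains; PINK1 immunofluorescence quantified by laser-scanning microplate cytometry.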
* hit, by the source's call; i = inactive; ? = inconclusive; . = not tested or not shown; ! = a repeat was not active; [ ] = another dose, or the depositor's remark. Unless noted, calls come from the whole dose curve; as a rule, active = well fitted curve in the direction sought with a large enough effect; inconclusive = small, poorly fitted or top-dose-only effect, or another doubt; inactive = no such curve, though single readings can be large; an effect the other way counts as inactive or inconclusive.

SMILES	MCF10A rerep	IL-1B inflam inh	S2 tox	SW480 rerep	ATXN2 expr inh	PINK1 expr mod
CCC(C)NC(=O)c1cc2n(n1)CCCN(Cc1ccc(C)cc1)C2=O (stereo unspecified)	.	.	i	.	-13%	0%
Oc1ccc(C[C@H]2CN([C@@H](Cc3ccccc3)CN3CCC[C@@H]3CN3C(=S)NC[C@@H]3Cc3ccccc3)C(=S)N2CC2CCCCC2)cc1	.	?	?	.	0%	3%
CC1=Nc2ccccc2N=C(NC(=O)c2ccccc2)C1c1ccc(Cl)cc1 (stereo unspecified)	2%	-58*	?	2%	?	-1%
Cc1ccc(-c2noc(-c3nnn(CC(=O)Nc4cccc(C(F)(F)F)c4)c3N)n2)cc1	.	.	.	.	.	-1%
Cn1nnnc1SCCCNCc1cc(Cl)ccc1OCc1ccccc1F	.	.	?	.	?	0%
COc1cccc(CN2CCOc3ccc(CN4C[C@@H](C)O[C@@H](C)C4)cc3C2)c1OC	.	.	i	.	.	1%
OCC1(CCCc2ccccc2)CCN(C2CCC2)CC1	?	-54*	i	?	-9%	-1%
CCOc1ccc(N2C=Nc3ccc(OCC)cc3C2)cc1	-1%	-60*	?	5%	.	1%
O=C(NCCC(c1ccccc1)c1ccccc1)c1cccs1	10%	-56*	i	1%	-8%	13%
C=CCN=C(NC#N)SCc1ccccc1	2%	-14	i	2%	5%	2%
Cc1nc2c3cc(Cl)ccc3n(CCN3CCCCC3)c2s1	18µM*	-12	i	15µM*	-36%	4µM*
COCc1c(Br)c(C)nc(OCC(=O)N/N=C/c2ccc(C)o2)c1C#N	0.73µM*	-23	?	8%	-5%	2%
O=S(=O)(c1ccccc1Br)N(Cc1ccccc1)CC(O)COCc1ccccc1 (stereo unspecified)	?	-61*	?	-8%	-23%	?
COC(=O)CSc1nnc([C@H](Cc2ccccc2)NC(=O)OC(C)(C)C)o1	-3%	0	i	-3%	0%	0%
CCOC(=O)c1c(NC(=O)C2=C(C)NC(=S)NC2c2ccc(F)cc2)sc(C)c1C (stereo unspecified)	18µM*	-87*	?	?	0%	-4%
Clc1cccc(-c2ccc(-c3nc4ccccn4c3NCc3ccccc3)cc2)c1	16µM*	?	i	?	-24%	?
CCCNC(=S)NC1CC2CCCC(C1)N2Cc1ccccc1OC (stereo unspecified)	.	-5	i	.	.	1%
CC(C)Cn1c(SCC(=O)N2CCN(S(=O)(=O)c3ccccc3)CC2)nc2ccccc21	22%	-52*	i	2%	?	.
OCCNCC12CC3CC(CC(C3)C1)C2	11%	10	i	5%	-24%	2%
CCc1[nH]nc2c1C(c1ccc(Br)s1)C(C#N)=C(N)O2 (stereo unspecified)	?	-100*	i	?	0%	0%
COc1ccc(S(=O)(=O)Cc2ccccc2)cc1N	?	1	i	6.5µM*	13%	?
Cn1c(=O)c2c(-c3ccccc3)n3c(c2n(C)c1=O)C(c1cccc([N+](=O)[O-])c1)Nc1ccccc1-3 (stereo unspecified)	.	.	i	.	-5%	1%
COc1ccc(C(=O)c2sc(Nc3ccccc3)nc2N)cc1OC	?	-98*	.	?	?	3%
CN1CCN(c2nc(C(N)=O)cc(-c3ccccc3)n2)CC1	?	-57*	i	6%	-15%	-1%
Cc1ccccc1Nc1c(-c2cccnc2)nc2ccc(Cl)cn12	.	.	?	.	?	0%
SMILES	MCF10A rerep	IL-1B inflam inh	S2 tox	SW480 rerep	ATXN2 expr inh	PINK1 expr mod
O=c1c(Cl)cc(Cl)nn1-c1ccccc1	5.8µM*	-100*	.	?	?	-1%
COc1ccc(Cn2nnnc2C(c2ccccn2)N2CCN(c3ccc(O)cc3)CC2)cc1 (stereo unspecified)	.	.	.	.	.	-1%
O=C(c1ccc(C(F)(F)F)cc1)N1CCC(=O)N(C(COCc2ccc(Cl)cc2)Cc2ccccc2)CC1 (stereo unspecified)	?	-61*	?	?	?	0%
c1cc2c(cc1C1=NNC(=NC3CC3)SC1)OCCO2	?	-22	?	4.1µM*	.	-2%
Cc1ccc(OCC(=O)Nc2nnc(S(=O)(=O)N3c4ccccc4CC3C)s2)cc1 (stereo unspecified)	.	.	i	.	-10%	0%
COC(=O)c1c(NC(=O)c2ccco2)sc2c1CCC2	?	0	i	2%	28%	-2%
CN(C(=S)Nc1ccc(SC(F)F)cc1)C(c1ccccc1)c1ccccc1	?	?	i	1%	.	?
Cc1ccc2nc(N3CCN(C(=O)CCC(=O)O)CC3)nc(-c3ccccc3)c2c1	21µM*	-7	.	14%	.	-1%
C[C@H]1[C@H](C)CC[C@]2(C(=O)O)CC[C@]3(C)C(=CC[C@@H]4[C@@]5(C)C[C@@H](O)[C@H](O)C(C)(C)[C@@H]5CC[C@]43C)[C@H]12	?	3	?	-5%	0%	3%
Cc1ccccc1-c1cccc(CN2CCc3nnc(C(NS(C)(=O)=O)C(C)C)n3CC2)c1 (stereo unspecified)	.	.	i	.	.	1%
Cc1ncc(CO)c2c1Oc1nc(-c3ccccc3F)nc(SCC(=O)N3CCCCC3)c1C2	.	.	i	.	4%	-1%
COc1ccc(/C=N/NC(=O)c2cnccn2)c(OC)c1OC	-1%	-9	i	2%	.	1%
CCC(=O)NC(c1ccc(OC)c(OC)c1)c1cc(Cl)c2cccnc2c1O (stereo unspecified)	?	-5	.	?	?	?
COc1cccc2sc3ccc(C#CC4(N)CCCCC4)cc3c(=O)c12	?	-61*	?	27%	-31%	-1%
COc1ccccc1CNc1nc(Nc2ccccc2OC)c2sccc2n1	.	7	i	.	-8%	5%
CCOc1cc(CN2CCN(C(=O)c3cccc4ccccc34)CC2)ccc1OC	-1%	-3	i	?	.	-1%
COc1ccc(NC(=O)C2=Cc3cccc(OC)c3OC2)cc1	-4%	-5	?	-3%	17%	4%
N#Cc1ccccc1Cn1c(=O)n(CCCCC(=O)NCc2ccc3c(c2)OCO3)c(=O)c2ccccc21	.	.	i	.	8%	2%
COc1ccc(CCNC(=O)c2ccc(CSc3ccccc3)o2)cc1	17%	-59*	.	0%	-11%	0%

Screening data (PubChem BioAssay)
